Assay outcomes from PubChem BioAssay.
Compounds with a hit are over-represented: about 0.65% of the library has one in this group of screens.
BH1578 lux ind – inducers of Vibrio cholerae quorum light production without autoinducers | V. cholerae BH1578 lux reporter, luminescence, 6 h | activation, % at 18.7 µM | 350,000 compounds, 0.16% hits; in the data active means activation mostly above about 9.7%, no sharp cut-off; inconclusive means no clear call, values can overlap the other calls; inactive means mostly below about 3.7%
Mtb UGM inh – Mtb UDP-galactopyranose mutase inhibition. 320,000 compounds, 0.06% hits. purified UGM, fluorescence polarization probe displacement. inhibition, % at 10 µM. P9WIQ1; in the data active means inhibition above about 10%, passing the limit was not always enough; inconclusive means no clear call, values can overlap the other calls
PrP 5UTR inh – inhibition of PrP 5' UTR reporter expression; inhibition, % (no concentration beside the values); cell-based PrP 5' UTR mRNA reporter, plate reader; 340,000 compounds, 0.35% hits; in the data active means inhibition above about 52%; further: 0 = median of the neutral control wells
Y pestis TopoI – inhibitors of Yersinia pestis topoisomerase I; Y. pestis Topo-I cleavage product accumulation, plate reader; activity, % at 10 µM; 360,000 compounds, 0.064% hits; in the data active means activity above about 50%, passing the limit was not always enough; inconclusive means no clear call, values can overlap the other calls
TcdB inh – inhibitors of Clostridioides difficile toxin B glycohydrolase | inhibition, % at 9.99 µM | TcdB glycohydrolase enzymatic assay, plate reader | 350,000 compounds, 0.24% hits | P18177; in the data active means inhibition above about 10%
PrP 5UTR single – prion 5' UTR mRNA inhibition, cherry-pick retest; shares compounds with PrP 5UTR inh; cell-based prion protein 5' UTR reporter, plate reader; inhibition, % at 2.5 µM; 1,100 compounds, 48% hits; AID 504592; in the data active means inhibition above about 54%; inconclusive means no clear call, values can overlap the other calls
Numbers without * were called inactive; i = inactive; ? = inconclusive; nt = no result shown.

SMILES	BH1578 lux ind	Mtb UGM inh	PrP 5UTR inh	Y pestis TopoI	TcdB inh	PrP 5UTR single
Cc1[nH][nH]c(=O)c1N=Nc1ccccc1Cl	-0.6	0.2	-10.9	-4.6	2.0	nt
Cc1cc(/C=C2\SC(=S)N(C)C2=O)c(C)n1-c1ccc(O)cc1	-0.3	2.7	76.1*	-28.4	0.4	77.3*
CC(Sc1cnc2ccccc2n1)C(=O)O (stereo not given)	i	-0.7	-6.8	0.5	nt	nt
C[C@H]1CN([C@@H](C)CO)C(=O)c2cc(C#CCN(C)C)cnc2O[C@H]1CN(C)Cc1ccccc1	nt	nt	nt	nt	-0.9	nt
CCN(CC)C(=O)c1sc(NC(=O)Cc2ccccc2)c(C#N)c1C	2.2	0.5	-13.8	-1.9	nt	nt
O=C(C1CCCC1)N1CCCCN2[C@H](CO)[C@@H](c3ccc(C#CC4CC4)cc3)[C@@H]2C1	nt	nt	nt	nt	1.3	nt
COc1ccc(OC)c(C2C3=C(COC3=O)Nc3cc4c(cc32)OCO4)c1 (stereo not given)	-4.6	-2.2	57.6*	2.3	nt	89.8*
CN(C)c1ncnc2c1ccn2C1OC(CO)C(O)C1O (stereo not given)	i	nt	-2.3	13.7	-0.3	nt
C=CCNC(=O)c1c2c(nc3ccccc13)-c1ccccc1CC2	-0.3	3.7	-33.3	4.4	nt	nt
Cc1nc2cc(-c3ccccc3)sc2c(=O)n1N	-0.1	3.5	80.9*	13.1	1.8	78.5*
COc1cc(SC)ccc1C(=O)Nc1ncc(C)s1	-0.2	-3.3	74.1*	10.1	1.1	69.2*
Cc1nn(-c2cccc(C(F)(F)F)c2)c(Cl)c1/C=N/Nc1cccc(C(=O)O)c1	-0.4	0.5	19.1	3.1	-4.9	nt
Cc1nc(-c2ccc(NC(=O)c3ccco3)cc2)cs1	i	-3.2	78.5*	0.0	1.1	77.1*
Cc1ccoc1C(=O)Nc1ccc(CC(=O)O)cc1	-0.2	2.1	63.6*	-7.4	nt	53.5*
COc1cc(O)c(C(=O)O)c(-c2cc(O)c(O)cc2C)c1	-0.3	-2.9	68.3*	2.9	-27.1	-16.2
C[C@@H](O)C#Cc1cnc2c(c1)C(=O)N([C@@H](C)CO)C[C@H](C)[C@@H](CN(C)Cc1cccc(F)c1)O2	nt	nt	nt	nt	-0.3	nt
C[C@H]1CN([C@@H](C)CO)C(=O)c2cccc(NS(=O)(=O)c3ccccc3)c2O[C@H]1CN(C)C(=O)Nc1ccc(C(F)(F)F)cc1	nt	nt	nt	nt	-0.1	nt
Cc1cc(Cl)ccc1OCC(=O)NNC(=O)C1CSC2(C)CCC(=O)N12 (stereo not given)	i	-1.1	-26.3	9.2	-2.5	nt
CCCCCCCCCCCCCCCCCCNc1ccn(C2OC(COP(=O)(O)OCC3OC(n4cc(F)c(=O)[nH]c4=O)CC3O)C(O)C2O)c(=O)n1 (stereo not given)	0.0	nt	62.9*	27.7	1.4	7.5
COc1ccc(NC(=O)N(C)C[C@H]2OCCCC[C@H](C)Oc3ccc(NC(=O)c4ccccc4)cc3C(=O)N([C@@H](C)CO)C[C@@H]2C)cc1	nt	nt	nt	nt	-1.2	nt
CCC1=Nc2cc(C(=O)NCc3ccco3)ccc2Sc2ccc(C)cc21	-0.2	0.9	69.2*	33.8	0.8	85.7*
CCCCn1nnnc1NCc1cccs1	-0.2	-1.9	-11.1	-1.0	0.2	nt
CCSc1n[nH]c(=S)s1	-3.1	1.4	76.6*	-11.6	-0.1	-3.5
CN(C)c1ccc(/C=N/N=C2/NC(=O)/C(=C/c3ccc([N+](=O)[O-])cc3)S2)cc1	-1.7	0.8	62.5*	-0.1	nt	31.0
CNCC(=O)O	0.5	-2.2	92.5*	-3.8	0.5	8.1
SMILES	BH1578 lux ind	Mtb UGM inh	PrP 5UTR inh	Y pestis TopoI	TcdB inh	PrP 5UTR single
CC(C)(C)[C@H]1COC(=O)CCCC/C=C\C[C@H](CC(=O)NCCO)C(=O)N1	-0.4	-0.8	57.8*	1.7	-0.3	?
O=C(NC(=S)Nc1ccc(N2CCOCC2)cc1)c1cccc(Cl)c1	-0.3	-0.2	-21.9	17.8	2.3	nt
CN(C)c1ccc(C=C2SC(=S)NC2=O)cc1	i	nt	-36.5	-6.1	1.5	nt
COC(=O)C(O)(c1ccc(N(C)C)cc1)C(F)(F)F (stereo not given)	i	-2.0	66.0*	-4.5	1.0	10.9
C[C@H]1CN([C@@H](C)CO)S(=O)(=O)c2ccc(C3=CCCC3)cc2O[C@H]1CN(C)C(=O)c1ccccn1	nt	nt	nt	nt	-0.3	nt
CCc1ccc(NC(=O)c2cnn3ccccc23)cc1	-0.2	-0.7	51.3*	-1.6	-0.6	?
O=C(COC(=O)/C=C/c1ccc(OC(F)F)cc1)NC1CCCCCCC1	-17.1	3.8	-13.3	13.0	1.5	nt
CCCn1nnnc1NCc1ccccc1OCC	-0.2	0.5	-9.2	0.3	0.6	nt
O=C(C[C@@H]1C=C[C@H](NC(=O)CC2CC2)[C@@H](CO)O1)NCc1ccccc1	nt	nt	nt	nt	0.1	nt
CCOC(=O)Cn1nc(-c2ccc(F)cc2)cc(Cc2ccccc2)c1=O	-0.5	-8.9	-25.6	32.7	-0.1	nt
Cc1ccc(S(=O)(=O)N2CCC(=O)CC2c2ccccc2)cc1 (stereo not given)	1.1	nt	56.2*	-2.2	1.8	-39.3
Cc1ccsc1/C=N/Nc1cccc(C(=O)O)c1	-3.6	0.8	72.3*	3.2	0.4	67.7*
O=C(Nc1cc2ccccc2oc1=O)c1ccccc1	-0.2	-0.1	57.5*	-4.5	1.3	63.2*
COc1cccc(-c2nc3n(n2)C(c2cccs2)C(C(=O)Nc2cccnc2)=C(C)N3)c1 (stereo not given)	-0.4	-0.3	85.2*	-3.0	0.3	4.7
CC(C)Cn1c(-c2cccc(S(=O)(=O)N3CCOCC3)c2)n[nH]c1=S	i	-0.5	76.7*	-0.4	1.0	-18.5
CC(C)Nc1nnc(SCC(=O)c2c(N)n(Cc3ccccc3)c(=O)n(C)c2=O)s1	-2.8	-3.0	59.9*	15.4	nt	-6.8
Oc1ccccc1-c1n[nH]c(-c2ccccc2O)n1	-0.8	nt	68.6*	-6.3	0.0	-39.9
CCCc1ccc(-c2ccc(F)c(N)c2)nc1	-2.8	4.2	59.1*	5.8	nt	?
CCCCCCCCCCCCN1[C@@H](CC(C)=O)c2cc(C(F)(F)F)ccc2S1(=O)=O	1.3	-4.4	1.0	13.8	nt	nt
COc1ccc(C#Cc2ccc3c(c2)O[C@@H](CN(C)C(=O)c2ccccn2)[C@@H](C)CN([C@H](C)CO)S3(=O)=O)cc1	nt	nt	nt	nt	0.7	nt
CCOC(=O)c1cnc2c(-c3ccccc3OC)c(C)nn2c1C	i	3.4	76.5*	1.2	-0.6	-25.0
CC(C)(C)NC(=S)N1CCC(C(=O)c2ccc(Cl)cc2)CC1	0.7	1.0	55.7*	-5.1	3.0	11.9
